{"source": "PubChem BioAssay (NCATS)", "note": "Unmarked numbers belong to inactive results. Unless noted, calls come from the whole dose curve; as a rule, active = well fitted curve in the direction sought with a large enough effect; inconclusive = small, poorly fitted or top-dose-only effect, or another doubt; inactive = no such curve, though single readings can be large; an effect the other way counts as inactive or inconclusive. Note: 0% is about no effect."}
{"molecular_target": "Thyrotropin-releasing hormone receptor (Homo sapiens) (UniProt P34981)", "sequence (P34981 whole entry, looked up)": "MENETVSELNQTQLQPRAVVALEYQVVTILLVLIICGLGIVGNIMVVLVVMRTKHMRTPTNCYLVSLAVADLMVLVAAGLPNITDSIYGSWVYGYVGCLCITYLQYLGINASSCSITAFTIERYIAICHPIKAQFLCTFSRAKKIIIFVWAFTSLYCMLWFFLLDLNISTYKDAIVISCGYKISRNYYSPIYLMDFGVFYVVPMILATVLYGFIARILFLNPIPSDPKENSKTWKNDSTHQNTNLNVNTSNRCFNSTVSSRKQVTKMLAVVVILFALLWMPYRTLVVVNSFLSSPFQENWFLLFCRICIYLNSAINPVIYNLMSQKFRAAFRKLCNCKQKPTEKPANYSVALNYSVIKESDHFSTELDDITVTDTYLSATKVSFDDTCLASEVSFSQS", "experiment": "qHTS for Small Molecule Agonists and Allosteric Enhancers of Human TRH Receptor: Validation Screen for Agonists (AID 493127;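 active = calcium activation more than 3 SD above the typical response in the agonist read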;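 note: intracellular calcium rise by fluo-8 fluorescence before TRH EC20 addition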)", "details": "TRH receptor agonist cell assay; at 2 µM; hits give high values", "summary_of_the_method": "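Kinetic fluorescence assay of agonist-induced calcium release: overnight-plated TRHR cells, room-temperature fluo-8 loading, baseline then compound addition with per-second reads.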", "units": {"activation": "%"}}
{"smiles": "Cc1ccc(S(=O)(=O)N[C@@H](Cc2ccccc2)C(=O)CCl)cc1", "activation": 2.5}
{"smiles": "CC(C)(C)NC(=O)[C@H]1CC[C@H]2[C@@H]3CC[C@H]4NC(=O)C=C[C@]4(C)[C@H]3CC[C@]12C", "activation": 0.688}
{"smiles": "CCN1CCCC1CNC(=O)c1cc(S(N)(=O)=O)ccc1OC", "note": "(stereo not given)", "activation": 0.25}
{"tested_on": "not listed separately", "experiment": "qHTS for Inhibitors of Cell Surface uPA Generation: Validation Assay (AID 493164);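 note: RAW 264.7 macrophage cells exposed to compound for 18 h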", "details": "mouse cells, plasminogen activation; series mostly up to 38.3 µM; activity change: at the top concentration", "summary_of_the_method": "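Compounds are titrated over seven points (2.45 nM–38.3 uM final) onto pre-plated RAW 264.7 cells and incubated for 18 h. Retained intracellular ATP, measured with ATP-Lite, indicates blocked lethal factor entry.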", "units": {"activity change": "%"}}
{"smiles": "CC(=O)[C@H]1CC[C@H]2[C@@H]3CCC4=CC(=O)CC[C@]4(C)[C@H]3CC[C@]12C", "activity change": 0.339}
{"smiles": "Cc1ccc(S(=O)(=O)N[C@@H](Cc2ccccc2)C(=O)CCl)cc1", "activity change": 1.73}
{"smiles": "CCN1CCCC1CNC(=O)c1cc(S(N)(=O)=O)ccc1OC", "note": "(stereo not given)", "activity change": 0.659}
{"molecular_target": "Galactokinase (Homo sapiens) (UniProt P51570)", "sequence (P51570 whole entry, looked up)": "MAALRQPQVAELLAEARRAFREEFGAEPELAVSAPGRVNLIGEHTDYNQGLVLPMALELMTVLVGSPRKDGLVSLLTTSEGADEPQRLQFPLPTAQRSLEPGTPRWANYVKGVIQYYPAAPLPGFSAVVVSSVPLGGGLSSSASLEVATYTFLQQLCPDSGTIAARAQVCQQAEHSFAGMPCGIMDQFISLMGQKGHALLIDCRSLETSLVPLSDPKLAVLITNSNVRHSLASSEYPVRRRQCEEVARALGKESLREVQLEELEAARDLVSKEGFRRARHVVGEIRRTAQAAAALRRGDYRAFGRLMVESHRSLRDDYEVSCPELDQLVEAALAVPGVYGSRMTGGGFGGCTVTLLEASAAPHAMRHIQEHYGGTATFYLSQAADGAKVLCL", "experiment": "qHTS Validation Assay for Inhibitors of Human Galactokinase (GALK) (AID 493189)", "details": "purified human GALK enzyme activity, qHTS 7-point titration; series mostly up to 57.5 µM; activity change, negative = inhibition: at the top concentration", "summary_of_the_method": "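GALK (5 nM) with 35 uM ATP and 100 uM galactose in HEPES pH8.0, MgCl2, NaCl, DTT, BSA; 1 h at room temperature. Residual ATP read by Kinase-Glo Plus luminescence after 10 min.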", "units": {"activity change, negative = inhibition": "%"}}
{"smiles": "CC(=O)[C@H]1CC[C@H]2[C@@H]3CCC4=CC(=O)CC[C@]4(C)[C@H]3CC[C@]12C", "activity change, negative = inhibition": -4.18}
{"smiles": "Cc1ccc(S(=O)(=O)N[C@@H](Cc2ccccc2)C(=O)CCl)cc1", "activity change, negative = inhibition": -3.43}
{"smiles": "CC(C)(C)NC(=O)[C@H]1CC[C@H]2[C@@H]3CC[C@H]4NC(=O)C=C[C@]4(C)[C@H]3CC[C@]12C", "activity change, negative = inhibition": 1.5}
{"smiles": "CCN1CCCC1CNC(=O)c1cc(S(N)(=O)=O)ccc1OC", "note": "(stereo not given)", "activity change, negative = inhibition": -14.8}
